Among the data in ChEMBL document CHEMBL4513216, “Probing the Open Global Health Chemical Diversity Library for Multistage-Active Starting Points for Next-Generation Antimalarials” (ACS Infect Dis, 2020) are INHIBITION values, retold here.

The campaign covered roughly 69,000 compounds. About 8,600 (12%) showed an effect of 50% or more. Many of the other results were omitted from the sample, so strong results are more common in it than they were.

This experiment relates to Plasmodium berghei. Description: Screen against P. berghei liver stage (PbLuc), transformed with Luciferase, at 10uM. Format: functional, HepG2. Conditions: tested at 10 uM.
In the case of `Cc1ncsc1CN(C)C(=O)CC1CCOc2ccccc21` (configuration not stated), the INHIBITION is -1.35%. The result for `Cc1c(C)c2c(c(C)c1O)CC[C@](C)(C(=O)O)O2` [(R)-TROLOX] reads -10.3%; that for `O=C(c1ccc(-c2cccc3c2CCNC3)o1)N1CCOCC1`, 39.1%; that for `Cc1cc(NC(=O)c2ccc(CN3CC[C@H](O)C3)cc2)ccc1F`, 90.3%. Turning to `O=C(C1CCC1)N1C[C@@H]2CN(Cc3ccncc3)C(=O)[C@@H]2C1`, the INHIBITION amounted to 50.3%. The result for `FC1(F)CCN(Cc2ccccn2)CC12CCN(c1cnccn1)C2` (configuration not stated) reads 34%. The result for `NC(=O)CN1CCOCC(Cc2ccccc2Cl)C1` (configuration not stated) reads 11.1%; that for `COCCCC(=O)NC1(c2cccc(Br)c2)CC1`, 32.5%; that for `COc1ccc(CN2C[C@@H]3COC[C@@H](CC(=O)N4CCCC4)[C@@H]3C2)cc1`, -26.5%. As to `CC(=O)N1CCCC1c1cc(N2CCN(CC(C)(C)C)CC2)cc(C)n1` (configuration not stated), the INHIBITION is 51.5%. For `CN(C)CCN(Cc1ccc(C#N)cc1)C(=O)c1ccn(C)c(=O)c1`, the INHIBITION was found to be 8.38%.

On to `CN(C)CCN1CC2(CCCN(c3ncc(Cl)cc3F)C2)CCC1=O` (configuration not stated), for which the INHIBITION stood at 37.7%. As for `CC[C@H](C)[C@H](N)C(=O)Nc1nc(-c2cnc(N(C)CCO)nc2)cs1`, the INHIBITION is -37.5%. `CN(Cc1cnn(C)c1)CC(O)c1ccc2c(c1)OCO2` (configuration not stated): the INHIBITION is recorded as 46.6%. The result for `Cc1nonc1OCCNC(=O)COc1ccc(Cl)cc1Cl` reads 7.38%; that for `O=C(OCc1cc(=O)n2cc(Br)ccc2n1)c1ccc2c(c1)OCO2`, 19.8%. The result for `CC[C@@H](c1ccccc1)n1c(CN)n[nH]c1=O` reads 4.48%. Turning to `Cc1ccc(N2C[C@H](O)[C@@H](N3CCN(c4ccccn4)CC3)C2)nn1`, the INHIBITION was determined as 6.29%. The same measure for `Cc1ccc(C(=O)N2C[C@H](NS(C)(=O)=O)[C@@H](C(C)C)C2)cc1F`: 14.3%. The same measure for `CC(SCCS(C)(=O)=O)c1nc(Cc2ccccc2)no1` (configuration not stated): 13.5%; for `CCOCCN1CCN(CC(=O)N2CCC2)CC1CC` (configuration not stated): -20.2%; for `CS(=O)(=O)N1CC[C@]2(O)CCN(c3cc(C#N)ccn3)C[C@@H]2C1`: 52.2%. The result for `O=C(c1ccccc1)N1CCO[C@@H]2CN(c3ncccn3)C[C@@H]2C1` reads 48.2%. Take `O=C(CC1CCCC1)N1CCC2(CCN2Cc2ccc(F)cc2)C1` (configuration not stated): the INHIBITION is recorded as -43%. The same measure for `COCc1ccc(C(=O)N2CC[C@H](O)[C@@H](n3ccnc3)CC2)cc1`: -6.3%. The result for `Cc1ccccc1CN1C[C@@H](C(=O)N2CCCCO2)C[C@H]2OCC[C@H]21` reads 42.7%; that for `NC(=O)C(NC(=O)CCc1ccc(Cl)s1)c1ccccc1` (configuration not stated), -19.7%. For `CCc1[nH]nc(NC(=O)c2ccc(Cl)cn2)c1C`, the INHIBITION is reported as -61.3%. The result for `CC(C)c1nc(CN(C)C2CCN(CCS(C)(=O)=O)C2)no1` (configuration not stated) reads 33.7%; that for `O=C(c1ccc(F)cc1)N1C[C@@H]2CCN(c3cccnc3)C[C@@H]2C1`, 43.9%. The result for `O=C1CC(c2ccc(F)cc2)c2snc(C(=O)O)c2N1` (configuration not stated) reads 15.9%; that for `Cc1cc(C(=O)N2CCCC2CN2CCCC2)no1` (configuration not stated), 61.1%.

On to `Cc1nc2c(c(C)c1CC(=O)NCc1ccco1)c(=O)[nH]n2C`, for which the INHIBITION is 13.6%.

Consider `CCn1cc(CN2CCC(c3ccncc3)CC2)cc1C#N`, for which the INHIBITION stood at 13%. Regarding `CN1CCCC(C(=O)N2CCC(Oc3ccccn3)CC2)C1` (configuration not stated), the INHIBITION stood at 25.3%. The same measure for `CCCOC(C)Cn1ccc2[nH]c(=O)c(C#N)cc2c1=O` (configuration not stated): 71.8%; for `CCn1cc(NC(=O)C2CCN(Cc3nc(C)c(C)s3)CC2)cn1`: 55.6%; for `NC(=O)CN1CCC(c2csc(Nc3cnccn3)n2)CC1`: 33.8%.

Consider `CCc1nnc(CN(C)c2cc(C)nc3c(C)c(C)nn23)o1`, for which the INHIBITION is 36.7%. The same measure for `CCOC(=O)N1CCN(CC(=O)Nc2ccc(F)cc2Cl)CC1`: 25.6%; for `Cc1ccc(S(=O)(=O)Nc2ccc(=O)n(C)c2)c(Br)c1`: 77%; for `CNc1cc(N2CCCC2CNCc2cnc(C)cn2)ncn1` (configuration not stated): 7.7%. For `Cc1ncnc2c1CCN(Cc1ccc3c(c1)OCO3)CC2`, the INHIBITION is listed as 41.8%. Regarding `O=C(O)c1cc2c(nc1-c1ccsc1)CCN(C(=O)C1CC1)CC2`, the INHIBITION is given as 40.8%.

In the case of `CCc1noc(CN2CCN(C(=O)Cc3ccc(F)cc3)CC2)n1`, the INHIBITION was 52.4%. The result for `CC(=O)N1CC(Cc2nccc3ccn(C)c23)C1` reads 47.2%. Take `O=C1Nc2ccccc2NC12CCN(c1cccc(C(F)(F)F)n1)CC2`: the INHIBITION came out at 76%. The same measure for `O=C1NCCN1C1CCN(CCOc2ccccc2Cl)CC1`: 22.6%; for `COCCN(CC1CC1)c1nc(CCN)nc2sc(C)c(C)c12`: 65.3%; for `Cc1ncc(CN(C)C(=O)Nc2cccc(N3CCOC3=O)c2)s1`: 28%. The result for `CN(Cc1cccnc1)c1nc(-c2ccccn2)nc2c1CCNCC2` reads -10.8%. As to `Cc1ccsc1C(=O)NC1CCN(c2cnn(C)c2)C1=O` (configuration not stated), the INHIBITION is reported as 65.5%.

`COCC(=O)NC[C@]1(O)CN(Cc2ccc3c(c2)OCCO3)C[C@H]1O`: the INHIBITION is recorded as 66.8%.

For the compound `OC1CCN(C2CCN(Cc3cnc(-c4cccs4)nc3)CC2)CC1`, the INHIBITION is 25.1%. For the compound `CC1CC2(CCN(C(=O)c3c[nH]cn3)CC2)c2ccccc21` (configuration not stated), the INHIBITION is given as 5.68%. The result for `Cc1ccnn1CCCNC(=O)C1CCN(S(C)(=O)=O)CC1` reads 77.7%. The result for `CCN(CC)CCC(=O)N1CCc2c(nc(N(C)C)nc2N(C)C)C1` reads 30.1%; that for `CC1CCN(c2nc(O)cc(C3CC(=O)N(C4CCCCC4)C3)n2)CC1` (configuration not stated), 11.475%.

`CN(CC(F)(F)F)C(=O)COc1nc(Cc2ccc(F)cc2)no1`: the INHIBITION is 40.6%. Turning to `CC1CN(S(=O)(=O)c2ccc(C(=O)NCC(F)F)cc2)CCCO1` (configuration not stated), the INHIBITION is reported as 49.2%. The result for `Cc1cccc(N2CC(c3nnc(N)s3)CC2=O)c1` (configuration not stated) reads 35%.

`O=C(NCC[S+]([O-])Cc1ccccc1)c1ccc2[nH]c(=O)[nH]c2c1` (configuration not stated): the INHIBITION was 35.2%. The result for `COc1cccc(NC(=O)CC2Cn3ncnc3NC2=O)c1` (configuration not stated) reads 25.9%; that for `CCc1nnc2n1CCN(C(=O)C(C)Oc1cccc(C#N)c1)C2` (configuration not stated), -15%. Regarding `COc1c(CNC2CCc3cc(C)ccc32)c(C)nn1C` (configuration not stated), the INHIBITION turned out to be 21.5%. The same measure for `O=c1c(NCCc2ccc(O)cc2)c(NCc2ccncc2)c1=O`: 32.1%; for `COCCCN1CC2(CCCN(CCn3cc(Cl)cn3)C2)CCC1=O` (configuration not stated): 17.4%; for `O=C1CN(CC2CC2)Cc2nc(NCCc3ccccn3)sc21`: 23.4%.

Consider `CN1CCN(S(=O)(=O)c2ccccc2)Cc2cccnc21`, for which the INHIBITION amounted to 14.9%.

In the case of `Cc1nc(N)ccc1CC1COc2ccccc2C1` (configuration not stated), the INHIBITION was determined as -27.9%. The same measure for `Cc1occc1C(=O)N1CCn2c(COCC3CC3)cnc2C1C` (configuration not stated): 39.3%; for `Cc1ccc(C(CNC(=O)Cc2nc3ncccn3n2)N(C)C)cc1` (configuration not stated): 56.8%.
